# From PubChem BioAssay (EPA / NIEHS)
# Results filed as inconclusive are left out. The source made the active and inactive calls. Rule for the calls, unless noted: active = hit-call score of the fitted dose curve at least 0.9, where 1 is the maximum; inactive = score below 0.9.
# Columns and labels:
# [1] = TAMU_PeakParms_SingleDonor1434_Chronotropy: Texas A&M University (TAMU) 1.5-hr Human Induced Pluripotent Stem Cell (iPSC)-derived Cardiomyocytes Calcium (Ca+2) Flux Assay for Cardiotoxicity: Chronotropy (changes in peak frequency) (AID 2284217); settings: actives raise or lower the signal
# Method in brief: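 iPSC-CMs, donor 1434; 4 conc (0.2–100 uM), 0.5% v/v DMSO, 90 min, 37C/5% CO2; Ca2+ flux fluorescence → peak.freq.avg; peak.freq.avg = 0 dropped; bidirectional fit vs DMSO; EC05 POD.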
# [2] = UKN4_HCS_LUHMES_neurite_outgrowth: University of Konstanz (UKN) Leist Lab Neurite Outgrowth Assay in human LUHMES cells (UKN4) (AID 2284206); settings: actives raise or lower the signal
# Method in brief: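 LUHMES neuronal precursors differentiated 2 days, replated without cAMP/GDNF, then exposed to chemicals for 24 h. Neurite area imaged by high-content microscopy after calcein-AM staining; Hoechst H-33342 marks viability. Bidirectional fit versus DMSO.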
# [3] = IUF_NPC1b_proliferation_BrdU_72hr: Leibniz Research Institute for Environmental Medicine (IUF) 72-hour Neural Progenitor Cell Bromodeoxyuridine (BrdU) Proliferation Assay (NPC1b) (AID 2284207)
# Method in brief: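 BrdU luminescence ELISA quantified DNA synthesis over the last 16 h of a 72 h exposure, fitted against DMSO. Primary hNPC spheres from gestational week 16-19 cortex grown with EGF/FGF at 37C, pH 7.2-7.6.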
# [4] = IUF_NPC1a_proliferation_area_72hr: Leibniz Research Institute for Environmental Medicine (IUF) 72-hour Neural Progenitor Cell Proliferation Area Assay (NPC1a) (AID 2284208)
# Method in brief: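 Read-out: increase in sphere area over 72 h by automated phase-contrast imaging, fitted in positive direction versus DMSO baseline. One hNPC sphere (0.25-0.35 mm) per well in EGF/FGF medium; growth-factor withdrawal served as positive control.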
# [5] = IUF_NPC1_viability_72hr: Viability Assessment at 72 hours in the Leibniz Research Institute for Environmental Medicine (IUF) Neural Progenitor Cell Proliferation Assay (NPC1) (AID 2284209)
# Method in brief: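 Human fetal-cortex neural progenitor spheres (0.25–0.35 mm, one per well) grown in EGF/FGF proliferation medium at 37C, pH 7.2-7.6, exposed 72 h without renewal; viability read as alamar blue resazurin-to-resorufin fluorescence relative to DMSO.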
# [6] = CCTE_Mundy_HCI_Cortical_Synap_Neur_Matur_NeuriteSpotCountPerNeuriteLength: CCTE's Synaptogenesis and Neurite Maturation Assay in rat cortical cells for Neurite Spot Count per Neurite Length, Mundy Lab (AID 2284210)
# Method in brief: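 Rat primary cortical cultures, AraC added at DIV 5 to suppress glia; chemical exposure from DIV 7 to DIV 12. Fixed cells stained for MAP2 and synaptophysin plus Hoechst; synaptophysin puncta per neurite length quantified by high-content imaging, relative to DMSO.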
# [7] = CCTE_Mundy_HCI_Cortical_Synap_Neur_Matur_BPCount: CCTE's Synaptogenesis and Neurite Maturation Assay in rat cortical cells for Branch Point Count, Mundy Lab (AID 2284211)
# Method in brief: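 Branch point number is quantified by automated imaging of fluorescently labelled neurites and synapses in rat primary cortical neurons exposed from DIV 7 to DIV 12. Activity is analysed relative to DMSO negative control.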
# [8] = CCTE_Mundy_HCI_Cortical_NOG_NeuriteCount: CCTE's Neurite Outgrowth Assay in rat cortical cells for Neurite Count, Mundy Lab (AID 2284212);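 note: cells fixed about two days after chemical exposure began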
# Method in brief: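 Neurite number per cell from high-content imaging of betaIII-tubulin immunostaining, with Hoechst nuclear counterstain.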
# [9] = CCTE_Mundy_HCI_Cortical_NOG_NeuriteLength: CCTE's Neurite Outgrowth Assay in rat cortical cells for Neurite Length, Mundy Lab (AID 2284213);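 for AC50: neurites imaged about 48 to 50 h after chemical exposure began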
# Method in brief: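 Neurite length was read by high-content imaging of βIII-tubulin-labelled neurites in rat primary cortical cultures. Activity was fitted relative to DMSO.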
# [10] = CCTE_Mundy_HCI_Cortical_Synap_Neur_Matur_NeuriteLength: CCTE's Synaptogenesis and Neurite Maturation Assay in rat cortical cells for Neurite Length, Mundy Lab (AID 2284214)
# Method in brief: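 Rat primary cortical cells were plated, treated with AraC at DIV 5 to arrest glial growth, then chemical-dosed with media change at DIV 7 through DIV 12. Fixed cells stained for MAP2, synaptophysin and Hoechst; neurite length quantified by high-content imaging.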
# [11] = CCTE_Mundy_HCI_Cortical_Synap_Neur_Matur_NeuriteSpotCountPerNeuron: CCTE's Synaptogenesis and Neurite Maturation Assay in rat cortical cells for Neurite Spot Count per Neuron Count, Mundy Lab (AID 2284215)
# Method in brief: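 Rat primary cortical cells received AraC at DIV 5, then chemicals with a media change at DIV 7, and were fixed at DIV 12. Synaptophysin puncta on MAP2-stained neurites per neuron were counted by high-content imaging, fitted relative to DMSO.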
# [12] = CCTE_Mundy_HCI_Cortical_Synap_Neur_Matur_SynapseCount: CCTE's Synaptogenesis and Neurite Maturation Assay in rat cortical cells for Synapse Count, Mundy Lab (AID 2284218)
# Method in brief: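 Rat primary cortical cells in 96-well plates received AraC at DIV 5 and were dosed with chemicals at DIV 7 with media change, through DIV 12 (288.33 h). Synapses per neuron counted by high-content imaging of MAP2/synaptophysin/Hoechst staining, versus DMSO baseline.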
# [13] = CCTE_Mundy_HCI_Cortical_Synap_Neur_Matur_NeuriteCount: CCTE's Synaptogenesis and Neurite Maturation Assay in rat cortical cells for Neurite Count, Mundy Lab (AID 2284222);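 for outcome: exposure from day 7 to day 12 in vitro with readout at day 12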
# Method in brief: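 Primary rat cortical cells were plated, treated with AraC at DIV 5, then exposed to chemicals from DIV 7 through DIV 12. After fixation and immunostaining for MAP2 and synaptophysin, imaging quantified neurites, with DMSO as the negative control.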
# [14] = CCTE_Mundy_HCI_Cortical_Synap_Neur_Matur_CellBodySpotCount: CCTE's Synaptogenesis and Neurite Maturation Assay in rat cortical cells for Cell Body Spot Count, Mundy Lab (AID 2284223)
# Method in brief: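 Rat primary cortical cultures received AraC at DIV 5 to arrest glia, were dosed with chemical at DIV 7 with media change, and were fixed at DIV 12 (288.33 h). Synaptophysin puncta on MAP2-positive cell bodies per neuron were counted by high-content imaging versus DMSO.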
# [15] = CCTE_Mundy_HCI_hNP1_Pro_ResponderAvgInten: CCTE's Proliferation Assay in human neuroprogenitor cells, Mundy Lab (AID 2284224; active = hit-call score of the fitted dose curve at least 0.9, where 1 is the maximum;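 note: human neural progenitor cells hNP1 derived from WA09 embryonic stem cells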)
# Method in brief: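 Proliferation read as average intensity of BrdU-positive cells, imaged at 26.25 h post-dosing: chemical exposure started after 40–44 h culture, BrdU during final 4 h, paraformaldehyde fixation. Positive-direction fit relative to DMSO.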
# [16] = UKN4_HCS_LUHMES_cell_viability: Viability Assessment in the University of Konstanz (UKN) Leist Lab Neurite Outgrowth Assay in human LUHMES cells (UKN4) (AID 2284232)
# Method in brief: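 LUHMES cells differentiated 2 days, replated without cAMP/GDNF, then exposed to compounds for 24 h from attachment. Viability read by high-content fluorescence imaging after 30 min live-staining with H-33342 and calcein-AM; bidirectional fit relative to DMSO baseline.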
# [17] = UKN2_HCS_IMR90_neural_migration: University of Konstanz (UKN) Leist Lab Neural Crest Cell Migration Assay in human induced IMR90 Pluripotent Stem Cells (UKN2) (AID 2284204); settings: actives raise or lower the signal
# Method in brief: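 iPSC-derived IMR90 neural crest cells seeded around stoppers on PLO/laminin/fibronectin; migration started in N2-S medium with EGF/FGF, compounds added after 24 h for 24 h. Migration into cell-free area imaged after calcein-AM/Hoechst staining; bidirectional fit versus DMSO.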
# [18] = CCTE_Mundy_HCI_hN2_NOG_NeuriteCount: CCTE's Neurite Outgrowth Assay in human hN2 cells for Neurite Count, Mundy Lab (AID 2284219; active = hit-call score of the fitted dose curve at least 0.9, where 1 is the maximum)
# Method in brief: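 In this morphology assay, hNP1-derived neurons received test chemical 2 h post-plating and were fixed two days later in warm paraformaldehyde/sucrose containing Hoechst 33342. Neurites, labelled by rabbit anti-βIII-tubulin (1:800) and Alexa Fluor-488 (1:500), were counted automatically.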
# [19] = CCTE_Mundy_HCI_hN2_NOG_NeuriteLength: CCTE's Neurite Outgrowth Assay in human hN2 cells for Neurite Length, Mundy Lab (AID 2284220; active = hit-call score of the fitted dose curve at least 0.9, where 1 is the maximum)
# Method in brief: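 Read-out is neurite length from high-content imaging of βIII-tubulin/Alexa Fluor-488-labelled neurons, referenced to DMSO controls.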
# [20] = CCTE_Mundy_HCI_hN2_NOG_NeuronCount: CCTE's Neurite Outgrowth Assay in human hN2 cells for Neuron Count, Mundy Lab (AID 2284221; active = hit-call score of the fitted dose curve at least 0.9, where 1 is the maximum)
# Method in brief: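 Read-out is the number of betaIII-tubulin-positive neurons imaged by automated high-content analysis, with DMSO as negative control.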
structure (smiles),measurement,setting,value
Cc1occc(=O)c1O,outcome,[1],inactive
OCC(O)CO,outcome,[2],inactive
same,outcome,[3],inactive
same,outcome,[4],inactive
same,outcome,[5],inactive
same,outcome,[6],inactive
same,outcome,[7],inactive
same,outcome,[8],inactive
same,outcome,[9],inactive
same,outcome,[10],inactive
same,outcome,[11],inactive
same,outcome,[12],inactive
same,outcome,[13],inactive
same,outcome,[14],inactive
same,outcome,[15],inactive
same,outcome,[16],inactive
CCc1nc(N)nc(N)c1-c1ccc(Cl)cc1,outcome,[1],inactive
Nc1nc(=S)c2[nH]cnc2[nH]1,AC50,[1],89.6 µM (active)
O=C(O)CC(O)(CC(=O)O)C(=O)O,outcome,[1],inactive
CN(C)CCCN1c2ccccc2Sc2ccc(Cl)cc21,AC50,[17],8.89 µM (active)
same,AC50,[2],6.73 µM (active)
same,AC50,[3],4.53 µM (active)
same,AC50,[4],11.8 µM (active)
same,AC50,[5],18.8 µM (active)
same,AC50,[6],28.4 µM (active)
same,AC50,[7],12.8 µM (active)
same,AC50,[9],10.7 µM (active)
same,AC50,[10],12.8 µM (active)
same,AC50,[11],11.8 µM (active)
same,AC50,[12],11.8 µM (active)
same,AC50,[18],11 µM (active)
same,AC50,[19],14.3 µM (active)
same,AC50,[20],9.61 µM (active)
same,AC50,[13],21.1 µM (active)
same,outcome,[14],inactive
same,outcome,[15],inactive
CC(=O)CC(c1ccccc1)c1c(O)c2ccccc2oc1=O (stereo not given),outcome,[3],inactive
same,outcome,[4],inactive
same,outcome,[5],inactive
same,outcome,[6],inactive
same,outcome,[7],inactive
same,outcome,[8],inactive
same,outcome,[9],inactive
same,outcome,[10],inactive
same,outcome,[11],inactive
same,outcome,[12],inactive
same,outcome,[13],inactive
same,outcome,[14],inactive
same,outcome,[15],inactive
O=C1NC(=O)C(c2ccccc2)(c2ccccc2)N1,outcome,[17],inactive
same,outcome,[2],inactive
same,outcome,[3],inactive
same,outcome,[4],inactive
same,outcome,[5],inactive
same,outcome,[6],inactive
same,outcome,[9],inactive
same,outcome,[10],inactive
same,outcome,[11],inactive
same,outcome,[12],inactive
same,outcome,[18],inactive
same,outcome,[19],inactive
same,outcome,[20],inactive
same,outcome,[14],inactive
same,outcome,[16],inactive
COC(=O)[C@H]1[C@H]2C[C@@H]3c4[nH]c5cc(OC)ccc5c4CCN3C[C@H]2C[C@@H](OC(=O)c2cc(OC)c(OC)c(OC)c2)[C@@H]1OC,outcome,[1],inactive
